Data published in PubChem BioAssay (NCATS).
Inconclusive results are not listed. Unless noted, calls come from the whole dose curve; as a rule, active = well fitted curve in either direction with a large enough effect (not every such curve was filed as active); inconclusive = small, poorly fitted or top-dose-only effect, or another doubt; inactive = flat fitted curve, though single readings scatter.

Tests used:
[1] = AP1 Signaling Pathway (AID 357); details: ME-180 AP-1-bla reporter, EGF-induced, beta-lactamase ratio, 5 h; at 17.2 µM (top of the series) unless noted;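 note: ME-180 reporter cells stimulated with EGF at its EC50 level; % is set by controls: 0 for no effect and ±100 for the full control effect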
Summary of the method: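 Titration-series screen for positive or negative modulators of EC50 EGF-induced signaling in ME-180 cells carrying an AP-1-driven beta-lactamase reporter. After 5 hours at 37 degrees Celsius, CCF4 460nm/530nm emission ratio gave %Activity; AC50 values derived.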

[2] = Stat Signaling Pathway (AID 446); details: ME-180 SIE beta-lactamase reporter, IL-6 stimulated, 5 h; at 17.2 µM (top of the series) unless noted;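 note: ME-180 cervical cancer cells given 40 pM IL-6 alongside compound; SIE-controlled beta-lactamase reporter measured as 460/530 nm FRET emission ratio; % is set by controls: 0 for no effect and ±100 for the full control effect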
Summary of the method: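 ME-180 SIE-bla cells; overnight plating; cpd + IL-6 40 pM, 5 h, 37 C; LiveBLAzer 2.5 h RT; 460/530 nm emission ratio. Normalized to 300 pM IL-6 and 125 nM JAK inhibitor controls.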

[3] = biological target: Glucocorticoid receptor (Homo sapiens) (UniProt P04150); experiment: GR-GFP Redistribution (AID 450;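 active = compounds whose dose series gives a full or clear partial fitted curve of increased nuclear translocation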; note: potency is the fitted concentration of half-maximal effect); details: U2OS GR-GFP nuclear translocation, laser cytometry, 2 h; series mostly up to 20.6 µM
Sequence of Glucocorticoid receptor (Homo sapiens) (P04150 whole entry, looked up): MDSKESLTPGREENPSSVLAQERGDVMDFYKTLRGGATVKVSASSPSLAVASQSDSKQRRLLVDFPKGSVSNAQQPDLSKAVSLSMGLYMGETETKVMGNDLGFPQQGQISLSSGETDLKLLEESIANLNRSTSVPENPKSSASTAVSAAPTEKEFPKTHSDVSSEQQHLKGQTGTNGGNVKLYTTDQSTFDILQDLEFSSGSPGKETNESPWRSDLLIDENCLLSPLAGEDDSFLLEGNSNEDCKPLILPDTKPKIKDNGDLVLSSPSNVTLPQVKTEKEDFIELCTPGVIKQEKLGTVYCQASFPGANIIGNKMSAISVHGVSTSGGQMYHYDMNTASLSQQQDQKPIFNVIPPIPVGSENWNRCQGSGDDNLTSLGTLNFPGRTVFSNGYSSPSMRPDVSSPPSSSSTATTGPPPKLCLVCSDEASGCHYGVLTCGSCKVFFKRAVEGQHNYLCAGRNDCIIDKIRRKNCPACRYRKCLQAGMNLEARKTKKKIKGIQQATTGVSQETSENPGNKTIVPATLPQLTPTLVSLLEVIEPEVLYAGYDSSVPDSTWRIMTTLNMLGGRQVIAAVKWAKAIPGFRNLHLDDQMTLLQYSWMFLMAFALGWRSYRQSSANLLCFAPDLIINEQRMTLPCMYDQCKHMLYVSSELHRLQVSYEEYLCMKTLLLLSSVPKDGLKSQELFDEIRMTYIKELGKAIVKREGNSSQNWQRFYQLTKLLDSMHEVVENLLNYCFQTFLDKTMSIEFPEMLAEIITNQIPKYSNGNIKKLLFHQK

O=C(CCN1C(=O)c2ccccc2C1=O)OCN1C(=O)c2ccccc2C1=O
inactive: activity change, negative = inhibition [1] 5.65% | activity, negative = inhibition [2] -0.962% | Potency [3] > 20.6 µM

N#CCSc1nc2sc3c(c2c(=O)n1C1CCCCC1)CCCC3
inactive: activity change, negative = inhibition [1] -7.41% | activity, negative = inhibition [2] 6.22% | Potency [3] > 20.6 µM

Cc1ccc(NC(=O)CSC2=C(C#N)C(c3ccco3)C3=C(CCCC3=O)N2)cc1 (centres undefined)
inactive: activity change, negative = inhibition [1] -26.3% | activity, negative = inhibition [2] 30.5% | Potency [3] > 20.6 µM
